Assay outcomes: PubChem BioAssay, National Center for Advancing Translational Sciences (NCATS)
HT1080 IDH1KD tx: qHTS for induction of synthetic lethality in tumor cells producing 2HG: qHTS for the HT-1080-IDH1KD cell line. HT-1080 IDH1 knockdown viability, ATP luminescence, 48 h. Potency, µM (highest dose often 46.1 µM), inactives show at the top dose activity, negative = toxicity, actives largely listed as cytotoxic. 2% of 360,000 active;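 also: 0% = DMSO wells and -100% = cell-free medium wells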
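Viability of IDH1-knockdown HT-1080 fibrosarcoma cells was assessed by CellTiter-Glo after 48 h at 37 °C with titrated compound; concentration-effect curves were classified by fit quality and response size.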
KB-V1 cytotox: qHTS assay for MDR1-selective chemotherapeutics: Primary screen using the drug-selected MDR subline cells KB-V1; KB-V1 MDR cells viability, CellTiter-Glo, 72 h; Potency, µM (doses to about 46.1 µM), usual class: cytotoxic; 3.4% of 400,000 active; also: % is scaled to controls: 0 for no effect and ±100 for the full control effect; nearly all actives have a fitted effect of over 60% in size
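Cells of the MDR subline KB-V1 are plated, dosed with compound at multiple concentrations, and incubated 72 h at 37 degrees C; CellTiter-Glo is then added and luminescence read after 10 min.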
HT1080NT lethal: qHTS for induction of synthetic lethality in tumor cells producing 2HG: qHTS for the HT-1080-NT fibrosarcoma cell line | 1.6% of 360,000 active | Potency, µM (titrated, usually from 46.1 µM), inactives show at the top dose activity, negative = less viability, usual class: cytotoxic | HT-1080-NT fibrosarcoma viability, CellTiter-Glo ATP luminescence, 48 h;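 also: NT is the 2HG producing partner of a matched IDH1 knockdown line; 0% = DMSO-treated cells and -100% = media-only wells without cells; nearly all actives have a fitted effect of over 55% in size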
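750 cells/well, RPMI + 5% FBS; 2 h settle, compound pin-transfer, 48 h at 37 degrees C. CellTiter-Glo 10 min RT, luminescence. Normalized to DMSO and media-only wells.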
MCF10A rereplic: A quantitative high throughput screen for small molecules that induce DNA re-replication in MCF 10a normal breast cells; 2.9% of 350,000 active; MCF 10A DNA re-replication, Hoechst nuclear intensity, 48 h; Potency, µM (doses to about 46.1 µM), without a hit: at the highest dose activity, positive = re-replication, usual class: activators; AID 624296, 2012; also: % of control where 0% means no effect; nearly all actives have a fitted effect of over 50% in size
SW480 rerep: A quantitative high throughput screen for small molecules that induce DNA re-replication in SW480 colon adenocarcinoma cells | SW480 DNA re-replication, Hoechst DNA content imaging, 48 h | Potency, µM (doses to about 46.1 µM), without a hit: at the highest dose re-replication activation, actives largely listed as activators | 1.8% of 340,000 active | AID 624297, 2012; also: % of control where 0% means no effect; nearly all actives have a fitted effect of over 55% in size
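Hoechst fluorescence of nuclei (405 nm excitation, 500-530 nm emission) measured by plate-scanning imager after 48 hr compound exposure at 37 C; re-replication scored as increased number of nuclei with elevated intensity.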
KB-3-1 cytotox: qHTS assay for MDR1-selective chemotherapeutics: Primary screen using the parental adenocarcinoma cell KB-3-1. 1.4% of 400,000 active. KB-3-1 viability, CellTiter-Glo ATP luminescence, 72 h. AID 1347075, 2019. Potency, µM (titrated, usually from 46.1 µM), actives largely listed as cytotoxic; also: % is scaled to controls: 0 for no effect and ±100 for the full control effect; nearly all actives have a fitted effect of over 60% in size
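Cells are dispensed, compounds pinned in, plates held at 37 °C for 72 h, then CellTiter-Glo is added and luminescence read after 10 minutes. Cell line: parental KB-3-1 in phenol-red-free DMEM, 10% FBS.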
* marks the source's active call; other numbers are inactive results; i = inactive; ? = inconclusive; / = not tested or not shown; ! = not confirmed by another sample; [ ] = remark or other dose. Rows were chosen to be rich in hits. Some 8% of all compounds tested hit in one or more screens of this group. Calls follow the shape of the dose curve; as a rule, active = well fitted curve in the direction sought with a large enough effect; inconclusive = small, poorly fitted or top-dose-only effect, or another doubt; inactive = no such curve, though single readings can be large; an effect the other way counts as inactive or inconclusive. Potency is read from the fitted curve at half-maximal effect.

SMILES	HT1080 IDH1KD tx	KB-V1 cytotox	HT1080NT lethal	MCF10A rereplic	SW480 rerep	KB-3-1 cytotox
O=C(Nc1ccc(N2CCOCC2)cc1)Nc1ccc2nc(-c3ccco3)c(-c3ccco3)nc2c1	5.01µM*	?	2.82µM*	9.2µM*	18.3%	?
CCOc1ccc(CCNC(=O)c2cc3sc(Cl)cc3n2C)cc1OCC	-21.5%	i	-20.6%	24.8%	0.2%	?
NCCC(O)(P(=O)(O)O)P(=O)(O)O	/	/	/	1.3%	-5.4%	/
COc1ccc(/C=N/OCC(=O)NC(c2ccccc2)c2ccccc2)c(OC)c1	-7.8%	23.1µM*	-1.1%	?	3.4%	i
CN(CCC#N)c1ccc(/C=C(\C#N)c2ccccn2)cc1	-5.9%	5.17µM*	-2.2%	?	14.0%	?
CCC(C)NC(=O)c1ccc2nc(-c3ccco3)c(-c3ccco3)nc2c1 (stereo not given)	/	i	/	/	/	i
COc1cc2c(cc1OC)C(C)N(C(=O)c1sccc1C)CC2 (stereo not given)	-11.7%	i	1.6%	1.1%	-1.5%	i
COc1ccc(/C=C/C(=O)OCC(=O)Nc2ccc3c(c2)OCO3)cc1	-1.0%	i	0.5%	-0.1%	5.3%	i
COc1ccc(Cl)c(N2CCN(CCCNC(=O)Nc3ccc(C)cc3)CC2)c1	?	i	?	29.6%	?	23.1µM*
Cc1nc([N+](=O)[O-])c(Br)n1CC(=O)c1ccc(Br)cc1	?	?	20.6µM*	?	?	?
COc1ccc(C(NC(=O)c2cc(OC)ccc2OC)c2ccccc2)cc1 (stereo not given)	?	8.2µM*	?	?	?	?
Cc1ccc(S(=O)(=O)Nc2ccc(Cl)cc2)cc1NC(=O)c1cc2c(s1)CCCC2	?	14.6µM*	?	?	4.1%	i
CN(C)c1nc(N)c2ncc(=S)[nH]c2n1	-19.5%	i	-4.6%	29.1µM*	?	i
CC1(c2nnnn2Cc2ccccc2)CCC(=O)N1CCc1ccc(O)cc1 (stereo not given)	5.5%	i	2.6%	/	/	i
O=C(NNc1ccccc1F)C1CCC1	-28.0%	?	-16.5%	-7.8%	-5.4%[9.22 µM]	i
C=CCn1c(SCC(N)=O)nc2ccccc2c1=O	/	i	/	/	/	?
CC1C(=O)C(C)C(c2ccc(Br)cc2)NC1c1ccc(Br)cc1 (stereo not given)	-10.8%	i	0.2%	23.1µM*	?	i
Cc1cccc(C)c1NS(=O)(=O)c1ccc(NC(=O)c2ccc(Cl)c([N+](=O)[O-])c2)cc1	?	?	?	?	?	i
CC(=O)Oc1ccc(/C=C2/SC(=S)N(Cc3ccccc3)C2=O)cc1	20.4%	i	22.5%	3.26µM*	-36.5%	i
CCCOc1ccc(C(=O)CCN2CCCCC2)cc1	-15.0%	?	?	?	?	?
COc1ccc(/C=C/C(=O)N(CCC(N)=O)c2ccccc2)cc1S(=O)(=O)N1CCOCC1	1.8%	i	8.1%	-1.2%	4.61µM*	i
Cc1cc(S(=O)(=O)NCc2cccnc2)ccc1-n1cnnn1	0.0%	i	-2.7%	18.4µM*	?	i
COc1ccc(C(=O)N2CC(=O)Nc3ccc(C)cc3C2c2ccccc2)c(OC)c1 (stereo not given)	/	i	/	/	/	i
O=C(c1oc2ccccc2c1N1CCCCC1)N1CCCCC1	-15.2%	14.6µM*	-5.0%	-1.0%	0.3%	i
C=CCSC1=N/C(=C\c2cccnc2)C(=O)N1c1ccc(OC)cc1	0.0%	?	6.3%	-69.8%	1.6%	i
SMILES	HT1080 IDH1KD tx	KB-V1 cytotox	HT1080NT lethal	MCF10A rereplic	SW480 rerep	KB-3-1 cytotox
CN(C)c1ccc(/C=C/c2ccnc3c(O)ccc(O)c23)cc1	/	i	/	/	/	i
CC(=O)C[C@H]1c2cc(C(F)(F)F)ccc2S(=O)(=O)N1c1ccccc1	-0.5%	8.2µM*!	0.0%	-6.6%	-9.3%	?
COc1ccc2cc(CNc3ccc(C)cc3)c(=O)n(CC(=O)Nc3cccc(C(F)(F)F)c3)c2c1	/	i	/	/	/	i
CC=C(/C(=C/C)c1ccc(O)cc1)c1ccc(O)cc1	/	/	/	?	-1.9%[20.6 µM]	/
O=C(NCCC1=CCCCC1)C1CCN(C(=O)N2CCOc3ccccc32)CC1	/	i	/	/	/	i
CC1(C)N=C(N)N=C(N)N1c1ccc(Oc2ccc(Cl)cc2)c(Cl)c1	1.3µM*	i	2.31µM*	73.8%	0.3%	0.731µM*
CC(C)C(=O)Nc1cccc(NC(=O)c2cccc([N+](=O)[O-])c2)c1	4.2%	i	9.3%	-3.0%	0.5%	i
CC(N)c1csc(NC(=O)c2cc(C(C)(C)C)nn2Cc2ccccc2)n1 (stereo not given)	?	?	18.4µM*	/	/	?
O=c1cc(-c2ccc(F)cc2)nc(SCc2nc(-c3cccc(C(F)(F)F)c3)no2)[nH]1	/	i	/	/	/	i
COc1ccccc1N1CCN(c2cc(=O)n(Cc3ccc(F)cc3)c(=O)[nH]2)CC1	?	?	11.6µM*	?	16.4µM*	5.17µM*
O=c1c(S(=O)(=O)c2ccccc2)cn(Cc2ccc(F)cc2)c2cc(N3CCOCC3)c(F)cc12	/	i	/	/	/	i
Cc1cc(C)cc(N2C(=O)CSC23C(=O)N(CC(=O)Nc2ccc(F)cc2F)c2ccccc23)c1 (stereo not given)	/	i	/	/	/	i
Cc1cc([N+](=O)[O-])ccc1NCc1cccc2ccccc12	-0.8%	13µM*	?	-0.2%	2.4%	i
CCC(=O)OCCCNc1nc(-c2ccc(Cl)cc2)nc2ccccc12	/	i	/	/	/	i
CCSC1=N/C(=C\c2ccccc2)C(=O)N1c1ccc(OC)cc1	10.7%	i	25.5%	14.6µM*	18.4µM*	i
CC(CCc1ccccc1)NC(=O)c1cc2sccc2n1C (stereo not given)	-1.1%	?	-3.2%	14.6µM*	?	i
O=C(/C=C/[C@H]1O[C@@H](n2ccc(=O)[nH]c2=O)[C@H](O)[C@@H]1O)NC(c1ccccc1)c1ccccc1	18.8%	i	17.4%	/	/	i
COc1ccc(C)cc1N/C(N)=N/c1nc(C)cc(C)n1	-19.9%	?	0.0%	7.5%	-2.7%	i
COC(=O)C1CCN(C(=O)c2ccc(SC)cc2OC)CC1	2.2%	i	3.2%	-2.5%	-4.9%	i
